Data: the supplement of paper PMC9334596
Several values for one entry are separate records, joined by “and”; a condition that tells them apart may be missing. Identical values can stand only once. Over roughly 5,300 compounds, “PER2::LUC luminescence relative to vehicle control” has its median near 0.96; the highest 2% begin near 1.3. For the sample, the highest values were picked, then their nearest neighbours and some compounds at random.

Tested on: mPer2Luc MEF
Test: PER2::LUC luminescence relative to vehicle control (fold of vehicle); higher = higher PER2::LUC reporter signal
Settings: 10 µM
Outline: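 Each value gives PER2::LUC luminescence as fold of vehicle control, measured with the ONE-Glo luciferase assay system in mouse embryonic fibroblasts carrying the mPer2Luc reporter. Cells grown in DMEM with 10% FBS at 37 °C and 5% CO2 were seeded at ~3000 per well in 384-well plates. Library compounds were added at 10 μM 48 h later, and readings were taken 24 h and 30 h after treatment.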

| SMILES | PER2::LUC luminescence (time after treatment 24 h) | PER2::LUC luminescence (time after treatment 30 h) |
| --- | --- | --- |
| Nc1n[n+]([O-])c2ccccc2[n+]1[O-] | 1.36 | 1.15 |
| CC(C)[C@H](NC(=O)CCCCCN1C(=O)C=CC1=O)C(=O)N[C@@H](CCCNC(N)=O)C(=O)Nc1ccc(COC(=O)Oc2ccc([N+](=O)[O-])cc2)cc1 | 0.958 | 1.07 |
| O=c1oc2ccc(O)cc2c2c1NCCC2 | 0.764 | 1.05 |
| Clc1ccc(Cn2c(CN3CCCC3)nc3ccccc32)cc1 | 1.06 and 0.848 | 0.924 and 0.834 |
| O=C(c1ccc(CN2CCOCC2)cc1)N1CCN(C2CC2)CC1 | 1.07 | 0.963 |
| COc1ccc(-c2cc(=O)c3ccc(O)cc3o2)cc1 | 1.19 | 1.23 |
| O=C(NC[C@@H]1CN(c2ccc(N3CCOCC3=O)cc2)C(=O)O1)c1ccc(Cl)s1 | 0.948 | 0.975 |
| CC1=C(/C=C/C(C)=C/C=C/C(C)=C/C=C/C=C(C)/C=C/C=C(C)/C=C/C2=C(C)CCCC2(C)C)C(C)(C)CCC1 | 1.07 | 0.941 |
| NC1(C(=O)O)CCc2cc(P(=O)(O)O)ccc21 (racemic) | 1.03 | 1.01 |
| Nc1ccc(-c2nc3ccc(-c4nc5ccc(N)cc5[nH]4)cc3[nH]2)cc1 | 0.876 | 0.866 |
| CC1(C)S[C@@H]2[C@H](NC(=O)C(C(=O)O)c3ccccc3)C(=O)N2[C@H]1C(=O)O (some centres undefined) | 1.05 | 1.03 |
| CCCCCCOc1ccccc1C(N)=O | 1.33 | 1.53 |
| O=C1c2ccccc2C(=O)C1c1ccc(Br)cc1 | 0.477 | 0.974 |
| CCCNC(C)(C)COC(=O)c1ccccc1 | 0.894 | 0.968 |
| CC(N)(C(=O)O)c1ccc(C(=O)O)cc1 (racemic) | 0.971 | 0.694 |
| C[C@@](N)(C(=O)O)c1ccc(C(=O)O)cc1 | 1.01 | 0.938 |
| CCN(CC)CCOC(=O)c1ccc(N)cc1 | 1.07 and 0.897 | 1.58 and 0.928 |
| COc1cc2ncnc(Nc3cccc(I)c3)c2cc1OC | 0.808 | 0.774 |
| O=c1c(O)c(-c2ccc(O)cc2O)oc2cc(O)cc(O)c12 | 0.955 | 0.963 |
| C=C1/C(=C\C=C2/CCC[C@]3(C)[C@@H]([C@H](C)CC[C@@H](O)C(C)(C)O)CC[C@@H]23)C[C@@H](O)C[C@@H]1O | 0.999 | 0.835 |
| CC(C)(C)c1nc2c3cc[nH]c(=O)c3c3cc(F)ccc3c2[nH]1 | 0.802 | 0.906 |

| SMILES | PER2::LUC luminescence (time after treatment 24 h) | PER2::LUC luminescence (time after treatment 30 h) |
| --- | --- | --- |
| COc1cc(-c2coc3cc(O)c(OC)c(O)c3c2=O)cc(O)c1OC | 1.37 | 1.39 |
| O=C(Nc1cccc(NC(=O)c2cccc(O)c2O)c1)c1cccc(O)c1O | 0.916 | 1.34 |
| O=C(CCc1ccccc1)N1CCC(O)(Cn2cnc3cc(Cl)ccc3c2=O)CC1 | 0.949 | 0.916 |
| CC(C(=O)O)c1ccc(N2Cc3ccccc3C2=O)cc1 (centres undefined) | 1.02 | 1.34 |
| COc1cc(Nc2nc3c(s2)CCCC3c2ccc(F)cc2)ccc1-n1cnc(C)c1 (centres undefined) | 1.05 | 1.02 |
| NS(=O)(=O)c1ccc(-c2c(-c3ccccc3)noc2C(F)F)cc1 | 1.04 | 1 |
| COc1ccc(-c2cc(=O)c3c(O)cc(O)cc3o2)cc1 | 1.41 | 1.56 |
| COc1ccc2cc([C@H](C)C(=O)O)ccc2c1 | 0.987 and 1.09 and 0.7 | 0.972 and 0.822 and 0.852 |
| O=c1ccn([C@@H]2O[C@H](CO)[C@@H](O)[C@H]2O)c(=O)[nH]1 | 0.979 | 1.03 |
| CN1CCN(C2CCC(n3cc(-c4ccc(Oc5ccccc5)cc4)c4c(N)ncnc43)CC2)CC1 (centres undefined) | 0.091 | 0.137 |
| O=C(Oc1ccccc1C(=O)O)c1ccccc1O | 1.15 and 0.613 | 1.16 and 0.995 |
| COc1ccc(-c2ccc3cc(C(=O)O)ccc3c2)cc1C12CC3CC(CC(C3)C1)C2 | 1.49 | 1.86 |
| O=C1/C(=C/c2cc(Br)c(O)c(Br)c2)COC/C1=C\c1cc(Br)c(O)c(Br)c1 | 0.259 | 0.258 |
| CC(C)(O)c1ccc2c(c1)ncn2-c1cccc(-c2ccccc2C#N)c1 | 0.829 | 0.89 |
| CC(C)CCC[C@@H](C)[C@H]1CC[C@H]2[C@@H]3CC=C4CC(=O)CC[C@]4(C)[C@H]3CC[C@]12C | 1.42 | 1.09 |
| COc1cc(/C=C/C(=O)c2ccc(O)cc2O)ccc1O | 1.02 | 1.04 |
| O=Cc1c2[nH]c3ccccc3c2cc2[nH]c3ccccc3c12 | 1.54 | 1.5 |
| CC1=CC(=O)C2=C(C)CC[C@@H]3[C@H](OC(=O)[C@H]3C)[C@@H]12 | 0.959 | 0.978 |
| Cc1ccc(O)cc1Nc1ccnc(Nc2cccc(C(N)=O)c2)n1 | 1.05 | 1.02 |
| O=c1cc(-c2ccccc2)oc2c(O)c(O)ccc12 | 0.582 | 0.632 |
| NC(N)=NCCC[C@H](NC(=O)[C@@H](N)Cc1ccc(O)cc1)C(=O)O | 1.04 | 0.909 |

| SMILES | PER2::LUC luminescence (time after treatment 24 h) | PER2::LUC luminescence (time after treatment 30 h) |
| --- | --- | --- |
| CC(C)Oc1ccc2c(=O)c(-c3ccccc3)coc2c1 | 1.9 | 1.92 |
| OC[C@H]1O[C@@H](O[C@H]2[C@H](O)[C@@H](O)[C@@H](O)O[C@@H]2CO)[C@H](O)[C@@H](O)[C@@H]1O | 0.982 | 0.927 |
| C[C@H]1CCN(C(=O)CC#N)C[C@H]1N(C)c1ncnc2[nH]ccc12 | 1 | 1.02 |
| CC1(C)CC2C1CC[C@]1(CBr)CCC3C(CC(=O)O)C(=O)O[C@@]32C1 (some centres undefined) | 1.04 | 0.929 |
| COc1cc2ncnc(N(C)c3cccc(Br)c3)c2cc1OC | 0.83 | 0.741 |
| C[N+](C)(C)C[C@H](O)CC(=O)O | 0.959 | 0.919 |
| COc1cc(O)c2c(=O)cc(-c3ccc(O)cc3)oc2c1 | 1.21 | 1.32 |
| Cc1cccc(Oc2nc3c(C)cccn3c(=O)c2C=C(C#N)c2nc3ccccc3s2)c1 | 1 | 1.04 |
| CCc1c(C(=O)NNC(=O)C(O)c2cc(F)cc(F)c2)ccc(O)c1C (centres undefined) | 0.99 | 0.823 |
| CN(C)Cc1nc(-c2cn(C)c3ccccc23)no1 | 0.847 | 0.949 |
| C[C@@H](O)CCCCn1c(=O)c2c(ncn2C)n(C)c1=O | 0.991 | 0.943 |
| CC[N+]1(C)C2CCC1CC(OC(=O)C1CCC(C(=O)OC3CC4CCC(C3)[N+]4(C)CC)(c3ccccc3)c3ccccc31)C2 (centres undefined) | 0.898 | 0.961 |
| OC1c2ccccc2N=C2CCCN21 (centres undefined) | 0.854 | 0.868 |
| CC(Cc1ccccc1)Nc1ncnc2c1ncn2C1OC(CO)C(O)C1O (single isomer, unassigned; (-)) | 0.925 | 0.965 |
| C=CC(C1=CC(=O)C(OC)=CC1=O)c1ccc(OC)cc1 (centres undefined) | 1.16 | 1.02 |
| CC(C)=CCc1c(O)ccc(C(=O)/C=C/c2ccc(O)cc2)c1O | 0.904 | 0.903 |
| CC(=O)Nc1ccc(C(=O)Nc2ccccc2N)cc1 | 0.744 | 0.677 |
| CCCCOc1ccc(OCCCN2CCOCC2)cc1 | 1.12 | 1.18 |
| COc1cc(O)c(C(=O)/C=C/c2ccccc2)c(OC)c1 | 0.907 | 0.937 |
| COc1ccc2oc(-c3ccccc3)c(OC)c(=O)c2c1 | 1.54 | 1.73 |
